# Assay results published in PubChem BioAssay.
# Key:
# [1] = tested on: Human papillomavirus type 1a protein E7 (residues 44-93); assay: small molecules binding HPV E7 44-93 – biochemical, small-molecule microarray, residues 44-93, 635 nm fluorescence, primary screen (AID 1108); conditions: fluorescence 635 nm, higher = more signal;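 also: E7 fragment applied at 1 µg/mL in TBST for 1 h at 4 C; score combines spot fluorescence with its signal to noise ratio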
# [2] = hepatitis C replication reporter changes, two-sided – Huh7 cells, luciferase reporter, HCV replication inhibitor project, primary screen (AID 1109); conditions: Huh7 HCV replicon luciferase reporter, 48 h; higher = more signal;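 also: huh7 hepatoma cells harbouring a luciferase neomycin HCV replicon reporter; luciferase luminescence as measure of HCV replicon replication; test concentration not given here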
# [3] = biological target: Left-right determination factor 2 (Homo sapiens) (UniProt O00292); assay: small molecules binding LEFTY2 protein – biochemical, small-molecule microarray, 635 nm fluorescence scan, primary screen (AID 1110); conditions: higher = more signal
# [4] = biological target: Calmodulin-1 (Homo sapiens) (UniProt P0DP23); assay: small molecules binding calmodulin-1 with EGTA – biochemical, small-molecule microarray, Cy5-labelled CALM1, profiling panel (AID 1111); conditions: Cy5-CALM1 binding fluorescence, higher = more signal;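 also: labelled calmodulin applied in Tris saline Tween buffer holding calcium plus EGTA and DTT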
# [5] = biological target: Calmodulin-1 (Homo sapiens) (UniProt P0DP23); assay: small molecules binding Ca-loaded calmodulin-1 – biochemical, small-molecule microarray, Cy5-labelled CALM1, plus calcium, artefact control for SMM control-protein annotation, profiling panel (AID 1112); conditions: Cy5-CALM1 binding fluorescence, higher = more signal;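 also: score merges spot fluorescence with signal to noise from triplicate slides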
# [6] = probe aWnt5a binding to arrayed compounds – biochemical, biotinylated probe, 635/667 nm fluorescence, primary screen (AID 1113); conditions: small-molecule microarray, higher = more signal;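 also: score merges 667 nm fluorescence intensity with signal-to-noise per printed feature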
# [7] = probe aShh binding to arrayed compounds – biochemical, biotinylated probe, 635/667 nm fluorescence, primary screen (AID 1114); conditions: small-molecule microarray, higher = more signal;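 also: probe is biotin-labelled aShh protein from a stem cell growth factor screen; measures binding of labelled protein to compounds printed on the slide; score merges feature fluorescence at 667 nm with signal-to-noise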
# [8] = probe aNog binding to arrayed compounds – biochemical, biotinylated probe, 635/667 nm fluorescence, primary screen (AID 1115); conditions: small-molecule microarray, higher = more signal;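 also: probe is biotinylated aNog protein used at 0.15 µg/mL for 1 h at 4 C; z-score combines 667 nm fluorescence of each spot with its signal to noise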
# [9] = biological target: Torsin-1A-interacting protein 1 (Homo sapiens) (UniProt Q5JTV8); assay: compound microarray binding of lysate hLAP1 – cell lysate, small-molecule microarray, COS7 lysate, 635/667 nm fluorescence, primary screen (AID 1116); conditions: 635 nm fluorescence, higher = more signal
# [10] = biological target: Alpha-bungarotoxin (Bungarus multicinctus) (UniProt P60615); assay: compounds binding labelled alpha-BTX control protein – biochemical, small-molecule microarray, Alexa647 label, 635/667 nm fluorescence, artefact control for SMM control protein annotation, profiling panel (AID 1117); conditions: alpha-BTX-A647 binding fluorescence, higher = more signal
# Sequence of Alpha-bungarotoxin (Bungarus multicinctus) (P60615 whole entry, looked up): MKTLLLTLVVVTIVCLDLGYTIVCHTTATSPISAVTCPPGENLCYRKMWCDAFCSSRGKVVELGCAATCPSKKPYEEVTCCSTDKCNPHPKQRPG
# Sequence of Torsin-1A-interacting protein 1 (Homo sapiens) (Q5JTV8 whole entry, looked up): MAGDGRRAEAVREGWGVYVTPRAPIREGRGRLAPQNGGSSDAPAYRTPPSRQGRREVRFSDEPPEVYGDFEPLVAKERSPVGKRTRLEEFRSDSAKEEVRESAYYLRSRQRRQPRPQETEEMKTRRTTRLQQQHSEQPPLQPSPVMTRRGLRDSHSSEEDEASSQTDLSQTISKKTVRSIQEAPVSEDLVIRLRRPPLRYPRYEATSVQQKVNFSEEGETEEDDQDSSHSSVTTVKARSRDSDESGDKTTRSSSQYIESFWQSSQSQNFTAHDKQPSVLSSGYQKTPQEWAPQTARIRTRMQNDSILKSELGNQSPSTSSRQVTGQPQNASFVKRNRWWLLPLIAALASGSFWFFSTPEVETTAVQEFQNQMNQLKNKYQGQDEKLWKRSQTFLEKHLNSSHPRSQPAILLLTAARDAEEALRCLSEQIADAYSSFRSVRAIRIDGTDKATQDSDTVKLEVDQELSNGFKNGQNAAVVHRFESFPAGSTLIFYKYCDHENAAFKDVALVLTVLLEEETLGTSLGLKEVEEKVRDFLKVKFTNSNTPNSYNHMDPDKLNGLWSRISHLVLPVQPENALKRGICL
# Sequence of Left-right determination factor 2 (Homo sapiens) (O00292 whole entry, looked up): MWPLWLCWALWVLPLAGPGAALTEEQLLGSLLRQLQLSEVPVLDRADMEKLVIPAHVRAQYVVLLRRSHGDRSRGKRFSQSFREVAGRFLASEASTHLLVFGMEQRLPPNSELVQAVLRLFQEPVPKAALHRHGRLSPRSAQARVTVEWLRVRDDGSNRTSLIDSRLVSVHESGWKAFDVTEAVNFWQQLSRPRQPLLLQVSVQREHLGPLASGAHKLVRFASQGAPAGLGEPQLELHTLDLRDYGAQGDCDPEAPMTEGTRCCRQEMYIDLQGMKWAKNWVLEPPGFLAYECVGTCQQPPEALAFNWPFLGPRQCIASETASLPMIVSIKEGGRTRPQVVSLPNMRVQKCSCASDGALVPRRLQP
Structure (SMILES),composite z-score [1],z-score [2],composite z-score [3],composite z-score [4],composite z-score [5],composite z-score [6],composite z-score [7],composite z-score [8],composite z-score [9],composite z-score [10]
COc1ccc(C#Cc2ccc3c(c2)[C@]2(C(=O)N3)[C@H](c3ccc(O)cc3)N3[C@H](c4ccccc4)[C@H](c4ccccc4)OC(=O)[C@H]3[C@@H]2C(=O)Nc2nc3ccccc3s2)cc1,1.26,-1.13,0.739,1.11,0.495,-0.0685,-0.0813,0.352,1.22,1.25
CN(C)CCCCCCNC(=O)[C@@H]1C[C@@H]2C(=O)N3CCC[C@H]3C(=O)N2[C@@H]1c1cccc(OCCO)c1,0.35,0.857,0.944,-0.215,-1.74,0.0566,0.176,0.822,2.07,1.79
COc1ccc([C@H]2OC[C@@H]3C[C@H](Cc4ccccc4)C(=O)N32)cc1,0.156,-2.66,0.367,0.106,-0.668,0.188,0.111,-0.113,0.373,1.59
CCCCC(O)C1C=CC2C(=O)N(C)C(=O)C2N1N(c1ccccc1)c1ccccc1 (stereo not given),0.447,-0.991,0.186,2.06,0.766,-0.0161,0.393,1.53,1.41,1.8
CCOC(=O)C[C@H]1[C@H](OC(=O)c2ccc(C(=O)c3ccccc3)cc2)[C@@H](NC(=O)CC(C)C)c2cc(OCCCO)ccc2N1C(=O)c1ccccc1,1.3,-1.12,0.53,0.735,-0.165,-0.0758,-0.167,-0.0927,0.537,0.741
Cc1ccc(S[C@]2(C(=O)NCc3ccccc3)CC(=O)N(C3CCCCC3)[C@@H]2c2ccc(CO)cc2I)cc1,1.23,-2.75,-0.364,0.699,-0.267,0.205,-0.0324,-0.18,0.759,0.604
C=CC[C@@]1(C(=O)NCCCOC)N=C(c2ccc(OCCCO)cc2)O[C@@H]1c1ccccc1,1.06,-0.449,-0.526,1.94,0.626,0.155,-0.102,0.365,2.89,-0.146
CC(C)C[C@@H]1NC(=O)[C@@H]2C[C@H](C(=O)NCCCCCCN)[C@H](c3cccc(OCCO)c3)N2C1=O,1.46,-0.125,0.281,0.861,-0.0534,-0.0461,-0.349,-0.346,1.13,1.67
COC(=O)c1c(CC[C@@H](CO)NC(=O)N[C@@H](C)Cn2cc(-c3ccccn3)nn2)oc(C(C)=O)c1C(=O)OC,0.683,0.51,0.328,-0.063,-1.06,-0.0981,0.123,-0.0926,0.237,-0.715
CCCCCN1CC=CC23O[C@@H]4C=CCCOC(=O)C4[C@H]2C(=O)N(CCCCCCO)[C@@H]3C1=O (stereo not given in full),0.521,0.525,-0.287,-0.711,-0.533,-0.168,-0.0769,-0.316,0.564,-0.675
C=CCOC(=O)[C@@]1(Cc2ccccc2)C[C@H]2CO[C@H](c3ccc(OC)cc3)N2C1=O,0.206,-0.938,0.283,-0.388,-0.659,-0.0846,-0.0035,-0.118,0.574,0.352
O=C1OCCC=C[C@H]2OC34C=CCN(c5ccc6ccccc6c5)C(=O)[C@H]3N(CCCO)C(=O)[C@@H]4C12 (stereo not given in full),-2,-0.24,-1.31,-0.834,-0.885,-0.294,-0.153,0.181,-1.25,-1.27
COCCOC(=O)N1C(=O)[C@@]2(c3cc(C#CCCO)ccc31)[C@H](c1ccc(OCCO)cc1)N1[C@H](c3ccccc3)[C@H](c3ccccc3)OC(=O)[C@H]1[C@@H]2C(=O)Nc1nc2ccccc2s1,0.281,-1.13,0.95,0.751,0.682,-0.0977,0.626,0.0947,1.08,1.96
NC(=O)[C@@]1(Cc2ccccc2)COC(c2ccc(OCCCO)cc2)=N1,0.404,1.84,-0.263,0.435,1.2,-0.0179,0.46,0.959,0.381,-0.0002
CN1C(=O)C2C=CC(C(O)c3cccn3C)N(Nc3ccc([N+](=O)[O-])cc3[N+](=O)[O-])C2C1=O (stereo not given),0.0443,-0.0091,-0.135,1.08,0.212,0.0357,0.496,0.31,-0.0083,0.401
COCCOC(=O)N1C(=O)[C@@]2(c3cc(C#CC4(O)CCCCCC4)ccc31)[C@H](C(=O)N1CCc3cc(OC)c(OC)cc3C1)[C@H]1C(=O)O[C@H](c3ccccc3)[C@H](c3ccccc3)N1[C@@H]2c1ccc(OCCO)cc1,1.14,-1.22,0.805,0.903,-0.392,-0.0685,-0.0011,-0.136,0.695,0.152
CN(C)C(=O)[C@@]1(Cc2ccccc2CN=[N+]=[N-])N=C(c2ccc(OCCCO)cc2)O[C@H]1c1ccccc1N=[N+]=[N-],1.45,-2.99,-0.553,1.73,1.11,-0.191,-0.138,1.84,2.26,1.93
COC(=O)[C@]1(CCS(=O)(=O)c2ccccc2)N=C(c2ccc(OCCCO)cc2)O[C@@H]1c1ccccc1N=[N+]=[N-],-0.0608,-2.55,0.744,1.73,0.785,0.0655,0.232,0.897,0.815,2.06
NC(=O)[C@H]1[C@@H]2C(=O)O[C@@H](c3ccccc3)[C@@H](c3ccccc3)N2[C@@H](c2ccc(OCCO)cc2)[C@]12C(=O)Nc1ccc(C#CCCO)cc12,0.333,-1.39,-0.128,0.947,0.382,0.055,-0.253,-0.387,0.757,1.59
CC#CCO[Si](C#Cc1ccccc1)(C(C)C)C(C)C,-2.07,0.046,-0.0764,-0.0874,0.877,-0.224,-0.0769,-0.281,-0.785,-1.53
O=C1O[C@@H](c2ccccc2)[C@@H](c2ccccc2)N2[C@@H](c3ccc(O)cc3)[C@]3(C(=O)Nc4ccc(C#CCCO)cc43)[C@@H](C(=O)N3CCN(c4ncccn4)CC3)[C@H]12,0.99,-0.671,0.787,-0.587,-0.948,-0.512,-0.232,0.498,0.255,0.101
CC(C)(C)OC(=O)CC[C@@]1(C(=O)NCC(O)CO)N=C(c2ccc(OCCCO)cc2)O[C@@H]1c1ccccc1CN=[N+]=[N-] (stereo not given in full),1.11,-0.75,-0.222,1.25,0.311,-0.124,0.108,0.72,1.64,0.833
